From PubChem BioAssay AID588856 (National Center for Advancing Translational Sciences (NCATS), 2011) come the findings set out here.

SMILES strings stand for the structures. The whole screen tested about 410,000 compounds, of which about 3,100 (0.76%) were called active. The call rests on the fitted dose curve; in most records, active means well fitted cell-killing curve with a large enough effect; inactive means no such curve, though single readings can be large or run the other way. The list comes from a sample in which actives are over-represented; it also holds similar structures and randomly drawn compounds.
Potency means the concentration at half of the fitted maximal effect.

The test can be described thus: qHTS for Inhibitors of TGF-b: Cytotox Counterscreen. As to conditions: HepG2 CAGA-GFP viability, ATP luminescence, 18 h; series mostly up to 46.1 µM; activity change, negative = cytotoxicity: at the top concentration. A digest of the protocol: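 CellTiter-Glo luminescence gave cytotoxicity after 18 hours at 37 degrees C. The cells were HepG2 CAGA-GFP in 1% FBS DMEM, stimulated with 500 pg/mL TGF-beta after compound addition. %Activity was normalised to no-cell wells (complete cell-killing) and DMSO (no toxicity), and curves were fitted and classified.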
In general terms: qHTS replaces the single test concentration by a dilution series.
As to `O=C(NC1(C(F)(F)F)N=C(c2ccccc2)N(C2CCCCC2)C1=O)c1ccccc1F` (configuration not stated), the “activity change, negative = cytotoxicity” value is -0.647% (inactive).
As for `CC(C)CC[n+]1ccn(C2=C([O-])c3ccccc3C(=O)/C2=N\S(=O)(=O)c2ccccc2)c1`, the Potency was 5.62 µM (active).
As to `O=C(CC(O)(C(F)(F)F)C(F)(F)F)Nc1ccc(Cl)c(Cl)c1`, the Potency is 10 µM (active).
On to `Cc1ccccc1CN1CCC(C(=O)Nc2ccc(Oc3cccnc3)cc2)CC1`, for which the “activity change, negative = cytotoxicity” value was -16.9% (inactive).
`C[N+]1(CC(=O)c2cccs2)CCOCC1`: the “activity change, negative = cytotoxicity” value was -3.11% (inactive).
Regarding `OC(CN=c1sc2ccccc2n1CC(O)COc1ccccc1)COc1ccccc1` (configuration not stated), the Potency is 14.1 µM (active).
Take `c1ccc(C[C@H]2CNCCN2CCC23CC4CC(CC(C4)C2)C3)cc1`: the “activity change, negative = cytotoxicity” value was -95.7% (inactive).
Same read-out and setting: next, `CC(C)(C)C1CCC(NC(=O)c2cnn3c2NC(=C2CC2)C=C3C(F)F)CC1` (configuration not stated): -16.9% (inactive); `CCCn1c(=N)n(CC(O)COc2ccccc2OC)c2ccccc21` (configuration not stated): -35.5% (inactive).
Consider `O=C(NCC1CC1)C1(C(F)(F)F)C/C(=C\CCO)CCCO1` (configuration not stated), for which the “activity change, negative = cytotoxicity” value is 2.46% (inactive).
For the molecule `Cc1cccc(OCC(O)CN2CCN(S(=O)(=O)c3ccc(C)cc3C)CC2)c1` (configuration not stated), the “activity change, negative = cytotoxicity” value was -7.87% (inactive).
For the molecule `COc1ccc(CC(=O)Nc2ccc(-c3nc4ccccc4s3)c(C)c2)cc1`, the “activity change, negative = cytotoxicity” value was -2.33% (inactive).
Turning to `Cc1cccc(CC(=O)N2CC(=O)Nc3ccc(F)cc3C2c2ccccc2)c1` (configuration not stated), the “activity change, negative = cytotoxicity” value is 0.164% (inactive).
For `Cc1cccnc1C(NC(=O)C1CCN(Cc2ccc(Cl)c(Cl)c2)CC1)c1ccc(Cl)cc1` (configuration not stated), the “activity change, negative = cytotoxicity” value is -35.5% (inactive).
In the case of `CC(C)(C)n1ncc2c(=O)n(Cc3ccc(C(=O)c4ccccc4)cc3)cnc21`, the “activity change, negative = cytotoxicity” value is 0.159% (inactive).
In the case of `CCOc1ccc(NC(=O)c2cc(S(=O)(=O)N3CCCC3)c[nH]2)cc1`, the “activity change, negative = cytotoxicity” value was -5.65% (inactive).
`Cc1ccccc1CN1CCC(CNC(=O)c2c(C)oc3ncnc(N4CCCCC4)c23)CC1`: the “activity change, negative = cytotoxicity” value is -36.1% (inactive).
For the molecule `ClC/C=C/C[n+]1ccccc1Cl`, the “activity change, negative = cytotoxicity” value is -6.94% (inactive).
Turning to `Cc1ccsc1/C=N/NC(=O)Cc1cc(=O)[nH][nH]1`, the “activity change, negative = cytotoxicity” value is 0.602% (inactive).
For `O=C(NC(c1ccc(-c2ccccc2)cc1)c1cnccn1)C1CCN(CCOc2ccc(Cl)cc2Cl)CC1` (configuration not stated), the “activity change, negative = cytotoxicity” value is -103% (inactive).
The same measure, in the same setting: next, `CC(C)(C)OC(=O)C[C@@H]1C/C=C\C[C@@H](CC(=O)N[C@H](CO)Cc2ccccc2)C(=O)NC[C@@H](c2ccccc2)OC1=O`: -6.66% (inactive); `CC(=O)c1ccc(NC(=O)COc2ccccc2-c2nc(-c3ccccc3)no2)cc1`: -1.05% (inactive).
On to `CCOc1cccc2cc(-c3cn4c(n3)sc3cc(C)ccc34)c(=O)oc12`, for which the “activity change, negative = cytotoxicity” value is -0.0206% (inactive).
For the molecule `COc1cc(C(=O)N2CCC(c3ccncc3)CC2)cc(OC)c1OC`, the “activity change, negative = cytotoxicity” value is -29.2% (inactive).
As for `CCOc1ccc(N(CC)C(=O)C2CCN(S(=O)(=O)c3cccc4nonc34)CC2)cc1`, the “activity change, negative = cytotoxicity” value was 0.639% (inactive).
On to `O=C(Nc1ccccc1C(F)(F)F)c1nc(S(=O)(=O)Cc2ccccc2F)ncc1Cl`, for which the “activity change, negative = cytotoxicity” value was -106% (inactive).
Consider `O=[N+]([O-])c1c(NCCO)cc(Sc2nc3ccccc3s2)c2nonc12`, for which the Potency was 15.8 µM (active).
With `O=C(NCc1ccccn1)[C@]1(C(F)(F)F)C[C@H](CCc2ccccc2)CCCO1`, the “activity change, negative = cytotoxicity” value was -0.451% (inactive).
For `CCC(C)Nc1oc(-c2ccc(COc3ccc(Cl)cc3)o2)nc1C#N` (configuration not stated), the “activity change, negative = cytotoxicity” value is -37.5% (inactive).
As for `COc1cccc(Cn2c(CNS(=O)(=O)c3ccc(Cl)s3)nc3cccnc32)c1`, the “activity change, negative = cytotoxicity” value was -23.5% (inactive).
As for `CCCCOc1ccc(Cn2c(=O)oc3ccc(C)cc32)cc1OC`, the “activity change, negative = cytotoxicity” value is 0.757% (inactive).
In the case of `CC1CCCN(Cc2c(O)ccc3c(=O)c(Oc4ccc(C(C)(C)C)cc4)c(C(F)(F)F)oc23)C1` (configuration not stated), the “activity change, negative = cytotoxicity” value is -8.79% (inactive).
With `CCCS(=O)(=O)Nc1cccc(-c2cn3ccsc3n2)c1`, the “activity change, negative = cytotoxicity” value is -12.9% (inactive).
As to `CCCn1nc(C(=O)NNC(=O)CSCC(=O)Nc2cc(C)on2)c2ccccc2c1=O`, the Potency was 11.2 µM (active).
Take `CN1c2ccc(C=O)c3c(C=O)ccc(c23)N(C)C1(C)C`: the Potency is 11.2 µM (active).
With `O=C1Nc2cc(C(=O)N3CCC(N4CCCCC4)CC3)ccc2S/C1=C\c1ccccc1`, the “activity change, negative = cytotoxicity” value is -82.5% (inactive).
For `CCOC(=O)Nc1ccc2c(c1)N(C(=O)CCCl)c1ccccc1[S@]2=O`, the Potency was 12.6 µM (active).
With `CC(C)Nc1nc(NCCOc2ccccc2Cl)c2sccc2n1`, the “activity change, negative = cytotoxicity” value was -68.9% (inactive).
On the same count and under the same terms, next, `Cc1ccccc1CNC(=O)C1CCCN(S(=O)(=O)N(C)c2ccc(F)cc2)C1` (configuration not stated): -15.9% (inactive).
`O=C(CSc1cccc2cccnc12)N/N=C/c1cccnc1`: the Potency was 7.08 µM (active).
Regarding `Cc1ccc(OS(=O)Nc2cccc3nccnc23)cc1` (configuration not stated), the Potency is 15.8 µM (active).
`CCCCN1C(=O)c2[nH]nc(-c3ccccc3O)c2C1c1cccc(OCc2ccccc2)c1` (configuration not stated): the Potency is 14.1 µM (active).
As to `COc1cc(NC(=O)c2cc3ccc4cccnc4c3[nH]2)cc(OC)c1OC`, the “activity change, negative = cytotoxicity” value was -13.7% (inactive).
As to `O=C1COc2ccc(-c3csc(-c4ccc(Cl)cc4)n3)cc2N1`, the “activity change, negative = cytotoxicity” value is 0.232% (inactive).
With `COc1ccc2oc(-c3ccc(C)c(NC(=O)c4sc5ccccc5c4Cl)c3)nc2c1`, the “activity change, negative = cytotoxicity” value is -8.16% (inactive).
For the molecule `CCCOc1cccc(C(=O)Nc2cccc(NC(=O)c3ccc(C(C)(C)C)cc3)c2)c1`, the “activity change, negative = cytotoxicity” value is 3.52% (inactive).
Turning to `OC(c1ccc(Cl)cc1)c1ncc(-c2ccc(Cl)cc2)[nH]1` (configuration not stated), the Potency is 11.2 µM (active).
Turning to `Cc1cccc(N2CCN(C(=O)c3ccc4c(c3)CCN4S(=O)(=O)c3ccccc3)CC2)c1C`, the “activity change, negative = cytotoxicity” value is -10.4% (inactive).
As to `CCCC(O)(CCC)C(=O)NN(C(=O)CCl)c1cccc(C)c1`, the Potency was 20 µM (active).
For the molecule `CCOC(=O)Nc1ccc2c(c1)N(C(=O)CN1CCN3CCCC3C1)c1ccccc1CC2` (configuration not stated), the “activity change, negative = cytotoxicity” value was -21.2% (inactive).
Regarding `COc1ccc(C(=O)NC(Cc2ccc(OC(=O)c3ccc(OC)cc3)cc2)C(=O)O)cc1` (configuration not stated), the “activity change, negative = cytotoxicity” value is 7.01% (inactive).
On the same count and under the same terms, under `Cc1[nH]c2ccccc2c1C(=O)C(=O)N(C)c1ccccc1` stands -2.78% (inactive).
